{"source": "paper PMC7862700", "about": "“An all-to-all approach to the identification of sequence-specific readers for epigenetic DNA modifications on cytosine”", "assay_in_all_cases": "DAPPL (digital affinity profiling via proximity ligation, sequencing); 10 mM Tris-HCl pH 7.5, 50 mM NaCl, 1 mM DTT, 4% glycerol, room temperature, 30 min; GST-TFs on glutathione beads, 16-mer random dsDNA library, 0.1% formaldehyde crosslink after washing; high values mean tight binding", "key": {"FLI1": {"target": "T1, FLI1 (Homo sapiens, UniProt Q01543 1-452)", "T1 sequence": "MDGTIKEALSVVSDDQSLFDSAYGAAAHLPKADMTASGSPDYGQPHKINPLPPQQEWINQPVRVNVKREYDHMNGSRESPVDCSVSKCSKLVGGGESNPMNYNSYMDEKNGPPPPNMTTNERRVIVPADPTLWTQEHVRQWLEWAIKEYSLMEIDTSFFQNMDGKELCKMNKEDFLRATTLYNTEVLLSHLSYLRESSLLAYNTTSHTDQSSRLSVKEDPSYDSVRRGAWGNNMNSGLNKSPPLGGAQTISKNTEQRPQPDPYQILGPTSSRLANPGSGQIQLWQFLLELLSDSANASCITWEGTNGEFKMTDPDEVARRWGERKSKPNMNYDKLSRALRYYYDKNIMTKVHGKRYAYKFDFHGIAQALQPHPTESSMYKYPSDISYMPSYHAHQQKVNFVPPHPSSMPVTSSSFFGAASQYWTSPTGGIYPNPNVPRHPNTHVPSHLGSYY", "conditions": "protein: recombinant; tags: N-terminal GST; dsDNA, one strand shown", "method_in_brief": "(§1)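 Beads coated with glutathione captured GST-fused human transcription factors that had been expressed in yeast, and the factors were then given DNA barcodes and pooled with a tag-only sample. The pools were incubated with 200 nmole of a random double-stranded 16-mer DNA library in Tris/NaCl/DTT/glycerol buffer for 30 min at room temperature, washed, crosslinked with 0.1% formaldehyde and proximity-ligated with BsaI/T4 ligase at 37 °C for 1 h. PCR amplification and Illumina NextSeq500 sequencing came last. Binding signal is each hexamer's read frequency for a factor divided by its frequency for the tag-only sample.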"}, "ELK1": {"target": "T2, ELK1 (Homo sapiens, UniProt P19419 1-428)", "T2 sequence": "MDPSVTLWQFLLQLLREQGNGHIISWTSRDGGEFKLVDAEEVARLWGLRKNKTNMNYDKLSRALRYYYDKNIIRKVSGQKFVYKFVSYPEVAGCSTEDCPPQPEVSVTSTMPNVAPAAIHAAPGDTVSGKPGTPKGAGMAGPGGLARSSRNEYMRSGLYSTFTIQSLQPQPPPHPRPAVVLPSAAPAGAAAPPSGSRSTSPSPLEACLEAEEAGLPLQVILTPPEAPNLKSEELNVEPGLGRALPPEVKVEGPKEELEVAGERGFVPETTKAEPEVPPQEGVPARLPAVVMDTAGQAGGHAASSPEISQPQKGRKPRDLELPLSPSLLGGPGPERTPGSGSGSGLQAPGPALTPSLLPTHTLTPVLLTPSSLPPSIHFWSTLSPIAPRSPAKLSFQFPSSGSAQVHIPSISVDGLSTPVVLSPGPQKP", "conditions": "protein: recombinant; tags: N-terminal GST; dsDNA, one strand shown", "method_in_brief": "as §1"}, "GABPA": {"target": "T3, GABPA (Homo sapiens, UniProt Q06546 1-454)", "T3 sequence": "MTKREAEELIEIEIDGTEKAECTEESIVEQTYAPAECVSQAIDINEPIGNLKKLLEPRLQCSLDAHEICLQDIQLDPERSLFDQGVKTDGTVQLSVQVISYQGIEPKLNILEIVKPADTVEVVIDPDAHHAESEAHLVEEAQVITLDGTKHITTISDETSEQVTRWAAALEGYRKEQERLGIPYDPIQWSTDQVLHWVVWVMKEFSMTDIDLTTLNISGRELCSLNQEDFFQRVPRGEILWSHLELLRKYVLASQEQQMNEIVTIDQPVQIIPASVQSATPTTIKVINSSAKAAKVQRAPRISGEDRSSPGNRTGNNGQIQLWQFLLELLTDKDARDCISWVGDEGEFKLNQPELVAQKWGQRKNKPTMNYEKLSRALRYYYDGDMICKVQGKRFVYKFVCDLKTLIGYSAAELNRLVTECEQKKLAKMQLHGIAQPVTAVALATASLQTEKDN", "conditions": "protein: recombinant; tags: N-terminal GST; dsDNA, one strand shown", "method_in_brief": "as §1"}, "ERG": {"target": "T4, ERG (Homo sapiens, UniProt P11308 1-479)", "T4 sequence": "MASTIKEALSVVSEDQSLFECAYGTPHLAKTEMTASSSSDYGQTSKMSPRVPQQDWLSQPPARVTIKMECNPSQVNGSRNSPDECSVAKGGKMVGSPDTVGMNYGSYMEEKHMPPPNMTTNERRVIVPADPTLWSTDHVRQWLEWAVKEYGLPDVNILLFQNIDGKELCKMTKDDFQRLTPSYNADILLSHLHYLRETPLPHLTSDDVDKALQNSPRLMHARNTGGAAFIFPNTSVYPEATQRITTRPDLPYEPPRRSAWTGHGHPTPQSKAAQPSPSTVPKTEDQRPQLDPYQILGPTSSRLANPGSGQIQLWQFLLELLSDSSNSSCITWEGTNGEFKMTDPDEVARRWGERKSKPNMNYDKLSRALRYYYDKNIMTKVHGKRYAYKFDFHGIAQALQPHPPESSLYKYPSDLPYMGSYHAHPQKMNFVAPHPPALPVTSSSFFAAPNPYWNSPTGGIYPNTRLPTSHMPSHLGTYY", "conditions": "protein: recombinant; tags: N-terminal GST; dsDNA, one strand shown", "method_in_brief": "as §1"}, "ELF1": {"target": "ELF1 (Homo sapiens, UniProt P32519 1-619)", "sequence (P32519 whole entry)": "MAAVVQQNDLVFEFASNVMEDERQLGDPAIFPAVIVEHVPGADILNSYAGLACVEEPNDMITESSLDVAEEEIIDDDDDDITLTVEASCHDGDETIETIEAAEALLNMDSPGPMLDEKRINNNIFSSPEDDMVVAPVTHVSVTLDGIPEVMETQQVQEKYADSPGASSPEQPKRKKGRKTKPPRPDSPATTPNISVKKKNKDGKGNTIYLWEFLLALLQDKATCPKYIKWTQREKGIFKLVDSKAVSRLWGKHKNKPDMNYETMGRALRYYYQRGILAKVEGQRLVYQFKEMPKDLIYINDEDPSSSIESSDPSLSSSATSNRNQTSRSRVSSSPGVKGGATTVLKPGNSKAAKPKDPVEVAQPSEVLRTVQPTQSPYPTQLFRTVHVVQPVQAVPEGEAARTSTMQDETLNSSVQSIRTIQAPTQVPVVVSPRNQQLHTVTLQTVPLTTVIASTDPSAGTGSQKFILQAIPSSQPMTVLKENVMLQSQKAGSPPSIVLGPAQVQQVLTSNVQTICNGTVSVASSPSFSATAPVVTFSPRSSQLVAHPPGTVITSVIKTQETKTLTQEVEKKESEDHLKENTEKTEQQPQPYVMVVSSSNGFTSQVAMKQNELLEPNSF", "conditions": "protein: recombinant; tags: N-terminal GST; dsDNA, one strand shown", "method_in_brief": "as §1"}, "EHF": {"target": "T5, EHF (Homo sapiens, UniProt Q9NZC4 1-300)", "T5 sequence": "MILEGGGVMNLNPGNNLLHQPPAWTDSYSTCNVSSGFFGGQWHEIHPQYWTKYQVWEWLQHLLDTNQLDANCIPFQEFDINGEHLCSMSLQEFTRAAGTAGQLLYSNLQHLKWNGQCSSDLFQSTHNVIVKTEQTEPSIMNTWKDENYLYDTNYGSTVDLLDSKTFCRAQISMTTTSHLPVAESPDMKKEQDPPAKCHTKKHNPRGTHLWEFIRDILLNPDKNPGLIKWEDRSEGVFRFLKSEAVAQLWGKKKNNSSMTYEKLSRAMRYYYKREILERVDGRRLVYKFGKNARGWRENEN", "conditions": "protein: recombinant; tags: N-terminal GST; dsDNA, one strand shown", "method_in_brief": "as §1"}, "SPI1": {"target": "SPI1 (Homo sapiens, UniProt P17947 1-270)", "conditions": "protein: recombinant; tags: N-terminal GST; dsDNA, one strand shown", "method_in_brief": "as §1"}, "SPIB": {"target": "SPIB (Homo sapiens, UniProt Q01892 1-262)", "sequence (Q01892 whole entry)": "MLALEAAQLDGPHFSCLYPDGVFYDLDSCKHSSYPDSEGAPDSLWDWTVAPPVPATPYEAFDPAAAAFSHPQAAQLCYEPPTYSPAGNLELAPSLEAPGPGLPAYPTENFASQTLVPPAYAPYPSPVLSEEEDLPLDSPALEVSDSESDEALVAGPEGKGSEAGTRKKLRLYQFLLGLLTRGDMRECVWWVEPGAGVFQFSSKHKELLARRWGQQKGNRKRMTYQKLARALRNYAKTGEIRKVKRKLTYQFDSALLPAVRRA", "conditions": "protein: recombinant; tags: N-terminal GST; dsDNA, one strand shown", "method_in_brief": "as §1"}, "FEV": {"target": "T6, FEV (Homo sapiens, UniProt Q99581 1-238)", "T6 sequence": "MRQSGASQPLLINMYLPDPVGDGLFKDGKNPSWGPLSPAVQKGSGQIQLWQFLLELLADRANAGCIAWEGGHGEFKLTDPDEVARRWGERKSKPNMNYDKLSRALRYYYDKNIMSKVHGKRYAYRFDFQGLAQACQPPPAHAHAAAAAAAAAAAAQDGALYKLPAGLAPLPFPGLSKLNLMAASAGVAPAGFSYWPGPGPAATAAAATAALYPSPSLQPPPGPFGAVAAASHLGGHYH", "conditions": "protein: recombinant; tags: N-terminal GST; dsDNA, one strand shown", "method_in_brief": "as §1"}, "ETV5": {"target": "ETV5 (Homo sapiens, UniProt P41161 1-510)", "sequence (P41161 whole entry)": "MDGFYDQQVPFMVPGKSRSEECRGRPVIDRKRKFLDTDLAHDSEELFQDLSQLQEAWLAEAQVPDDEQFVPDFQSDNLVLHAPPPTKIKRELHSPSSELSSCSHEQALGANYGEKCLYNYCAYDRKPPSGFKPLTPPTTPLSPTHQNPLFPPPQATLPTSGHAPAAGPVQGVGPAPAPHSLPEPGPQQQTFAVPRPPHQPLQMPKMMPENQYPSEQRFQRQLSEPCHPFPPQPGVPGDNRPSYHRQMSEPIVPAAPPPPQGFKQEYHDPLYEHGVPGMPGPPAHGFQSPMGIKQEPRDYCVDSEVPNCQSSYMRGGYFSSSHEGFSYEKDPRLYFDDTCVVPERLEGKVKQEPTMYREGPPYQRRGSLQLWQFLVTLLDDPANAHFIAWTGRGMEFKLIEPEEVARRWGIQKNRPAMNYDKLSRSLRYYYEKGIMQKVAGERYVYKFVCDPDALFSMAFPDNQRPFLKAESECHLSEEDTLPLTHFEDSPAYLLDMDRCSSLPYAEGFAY", "conditions": "protein: recombinant; tags: N-terminal GST; dsDNA, one strand shown", "method_in_brief": "as §1"}, "HSF1": {"target": "HSF1 (Homo sapiens, UniProt Q00613 1-529)", "sequence (Q00613 whole entry)": "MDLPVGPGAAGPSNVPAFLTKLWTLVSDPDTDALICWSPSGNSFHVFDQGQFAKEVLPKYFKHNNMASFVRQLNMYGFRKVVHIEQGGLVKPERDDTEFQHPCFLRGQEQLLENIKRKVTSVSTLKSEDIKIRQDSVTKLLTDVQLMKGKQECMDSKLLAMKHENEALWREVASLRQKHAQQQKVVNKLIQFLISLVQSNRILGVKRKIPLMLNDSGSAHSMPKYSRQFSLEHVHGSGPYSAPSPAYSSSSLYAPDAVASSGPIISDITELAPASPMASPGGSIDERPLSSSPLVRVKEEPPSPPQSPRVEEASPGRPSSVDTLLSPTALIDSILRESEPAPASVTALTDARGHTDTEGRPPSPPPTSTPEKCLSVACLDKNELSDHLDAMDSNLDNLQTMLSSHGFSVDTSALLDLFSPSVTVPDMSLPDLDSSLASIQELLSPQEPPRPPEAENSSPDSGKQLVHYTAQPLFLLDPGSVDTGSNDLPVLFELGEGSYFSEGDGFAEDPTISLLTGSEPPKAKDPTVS", "conditions": "protein: recombinant; tags: N-terminal GST; chain copies: 3; dsDNA, one strand shown", "method_in_brief": "as §1"}, "SPIC": {"target": "T7, SPIC (Homo sapiens, UniProt Q8N5J4 1-248)", "T7 sequence": "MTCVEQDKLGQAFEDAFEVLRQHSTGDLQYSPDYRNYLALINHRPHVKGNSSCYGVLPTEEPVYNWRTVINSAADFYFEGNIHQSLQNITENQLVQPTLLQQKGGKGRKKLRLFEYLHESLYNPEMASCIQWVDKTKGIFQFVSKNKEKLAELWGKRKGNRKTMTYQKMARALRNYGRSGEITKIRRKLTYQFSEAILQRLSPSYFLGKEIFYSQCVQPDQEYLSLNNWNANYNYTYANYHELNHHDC", "conditions": "protein: recombinant; tags: N-terminal GST; dsDNA, one strand shown", "method_in_brief": "as §1"}, "ELF4": {"target": "ELF4 (Homo sapiens, UniProt Q99607 1-663)", "sequence (Q99607 whole entry)": "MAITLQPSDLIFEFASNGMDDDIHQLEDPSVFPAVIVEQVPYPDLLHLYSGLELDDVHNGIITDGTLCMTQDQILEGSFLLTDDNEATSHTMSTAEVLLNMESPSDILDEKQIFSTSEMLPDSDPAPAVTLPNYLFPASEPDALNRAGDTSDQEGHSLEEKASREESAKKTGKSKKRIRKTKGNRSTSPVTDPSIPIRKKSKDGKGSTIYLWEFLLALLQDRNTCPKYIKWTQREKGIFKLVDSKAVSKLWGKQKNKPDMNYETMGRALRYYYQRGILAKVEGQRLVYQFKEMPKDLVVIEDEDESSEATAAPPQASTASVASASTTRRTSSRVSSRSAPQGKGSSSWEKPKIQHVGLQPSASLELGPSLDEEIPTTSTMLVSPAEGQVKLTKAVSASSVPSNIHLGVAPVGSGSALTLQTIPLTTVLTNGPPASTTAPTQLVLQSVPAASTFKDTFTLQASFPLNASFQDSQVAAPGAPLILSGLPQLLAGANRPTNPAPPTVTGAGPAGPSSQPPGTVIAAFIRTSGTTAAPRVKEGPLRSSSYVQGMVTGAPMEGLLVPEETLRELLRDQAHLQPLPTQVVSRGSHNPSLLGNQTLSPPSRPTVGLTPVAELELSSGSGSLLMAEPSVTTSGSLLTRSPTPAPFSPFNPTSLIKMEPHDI", "conditions": "protein: recombinant; tags: N-terminal GST; dsDNA, one strand shown", "method_in_brief": "as §1"}, "ELK4": {"target": "T8, ELK4 (Homo sapiens, UniProt P28324-2 1-405)", "T8 sequence": "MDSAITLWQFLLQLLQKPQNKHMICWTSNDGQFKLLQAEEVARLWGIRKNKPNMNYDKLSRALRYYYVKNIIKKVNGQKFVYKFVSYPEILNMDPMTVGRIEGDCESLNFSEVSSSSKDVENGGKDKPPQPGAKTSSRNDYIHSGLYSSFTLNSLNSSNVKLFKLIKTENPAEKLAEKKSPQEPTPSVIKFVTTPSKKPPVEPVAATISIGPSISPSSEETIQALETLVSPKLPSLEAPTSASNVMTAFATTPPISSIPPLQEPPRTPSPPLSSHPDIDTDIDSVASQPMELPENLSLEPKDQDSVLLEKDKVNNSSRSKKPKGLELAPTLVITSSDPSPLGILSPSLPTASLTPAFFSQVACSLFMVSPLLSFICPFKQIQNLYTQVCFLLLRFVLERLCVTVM", "conditions": "protein: recombinant; tags: N-terminal GST; dsDNA, one strand shown", "method_in_brief": "as §1"}, "ETV2": {"target": "T9, ETV2 (Homo sapiens, UniProt O00321 1-342)", "T9 sequence": "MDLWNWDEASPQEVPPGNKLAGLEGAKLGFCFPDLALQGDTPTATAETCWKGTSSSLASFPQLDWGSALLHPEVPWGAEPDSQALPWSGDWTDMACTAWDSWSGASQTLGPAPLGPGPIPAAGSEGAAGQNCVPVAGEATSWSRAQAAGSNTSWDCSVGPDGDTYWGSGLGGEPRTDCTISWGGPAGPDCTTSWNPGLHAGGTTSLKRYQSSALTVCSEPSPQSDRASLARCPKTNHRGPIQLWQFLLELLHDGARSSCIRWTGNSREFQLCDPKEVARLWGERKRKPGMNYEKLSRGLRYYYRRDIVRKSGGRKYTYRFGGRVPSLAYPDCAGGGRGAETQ", "conditions": "protein: recombinant; tags: N-terminal GST; dsDNA, one strand shown", "method_in_brief": "as §1"}, "ELF3": {"target": "T10, ELF3 (Homo sapiens, UniProt P78545 1-371)", "T10 sequence": "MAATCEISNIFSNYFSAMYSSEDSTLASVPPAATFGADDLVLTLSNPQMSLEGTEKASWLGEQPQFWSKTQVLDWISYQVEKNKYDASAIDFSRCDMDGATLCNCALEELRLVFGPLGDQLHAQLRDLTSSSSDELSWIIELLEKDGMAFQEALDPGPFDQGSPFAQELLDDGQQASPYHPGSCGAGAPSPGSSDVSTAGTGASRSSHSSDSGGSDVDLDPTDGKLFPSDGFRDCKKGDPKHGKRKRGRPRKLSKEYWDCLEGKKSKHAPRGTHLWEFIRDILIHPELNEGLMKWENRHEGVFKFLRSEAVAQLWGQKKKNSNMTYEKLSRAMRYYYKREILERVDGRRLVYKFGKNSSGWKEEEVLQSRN", "conditions": "protein: recombinant; tags: N-terminal GST; dsDNA, one strand shown", "method_in_brief": "as §1"}, "CRX": {"target": "CRX (Homo sapiens, UniProt O43186 1-299)", "sequence (O43186 whole entry)": "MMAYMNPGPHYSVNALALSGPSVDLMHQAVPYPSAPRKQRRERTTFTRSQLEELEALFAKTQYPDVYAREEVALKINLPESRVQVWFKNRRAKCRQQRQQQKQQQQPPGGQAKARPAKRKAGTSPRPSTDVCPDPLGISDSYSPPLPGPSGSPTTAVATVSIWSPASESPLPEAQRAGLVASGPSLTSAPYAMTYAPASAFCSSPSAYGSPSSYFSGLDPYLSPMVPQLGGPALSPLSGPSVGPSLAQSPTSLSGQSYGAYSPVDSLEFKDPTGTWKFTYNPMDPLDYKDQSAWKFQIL", "conditions": "protein: recombinant; tags: N-terminal GST; dsDNA, one strand shown", "method_in_brief": "as §1"}, "ETV1": {"target": "ETV1 (Homo sapiens, UniProt P50549 1-477)", "sequence (P50549 whole entry)": "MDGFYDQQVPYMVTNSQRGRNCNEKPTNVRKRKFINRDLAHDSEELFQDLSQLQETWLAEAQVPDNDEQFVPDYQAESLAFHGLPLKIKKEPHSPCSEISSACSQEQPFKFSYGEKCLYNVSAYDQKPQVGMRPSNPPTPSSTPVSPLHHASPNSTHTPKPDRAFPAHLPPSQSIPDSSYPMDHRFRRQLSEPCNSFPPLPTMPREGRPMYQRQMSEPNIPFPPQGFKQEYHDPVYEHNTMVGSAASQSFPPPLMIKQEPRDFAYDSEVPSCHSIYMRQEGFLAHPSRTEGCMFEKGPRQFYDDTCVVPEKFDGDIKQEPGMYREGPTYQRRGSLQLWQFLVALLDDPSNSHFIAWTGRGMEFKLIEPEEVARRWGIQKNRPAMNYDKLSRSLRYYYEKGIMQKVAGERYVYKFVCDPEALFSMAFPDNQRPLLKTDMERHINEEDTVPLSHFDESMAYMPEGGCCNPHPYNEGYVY", "conditions": "protein: recombinant; tags: N-terminal GST; dsDNA, one strand shown", "method_in_brief": "as §1"}}, "data": [{"sequence": "TAGCTG", "values": [{"measurement": "binding signal", "setting": "FLI1", "value": "1.29 fold enrichment (6-mer frequency, TF over GST control)"}, {"measurement": "binding signal", "setting": "ELK1", "value": "1.19 fold enrichment (6-mer frequency, TF over GST control)"}, {"measurement": "binding signal", "setting": "GABPA", "value": "1.21 fold enrichment (6-mer frequency, TF over GST control)"}, {"measurement": "binding signal", "setting": "ERG", "value": "1.11 fold enrichment (6-mer frequency, TF over GST control)"}, {"measurement": "binding signal", "setting": "ELF1", "value": "1.24 fold enrichment (6-mer frequency, TF over GST control)"}, {"measurement": "binding signal", "setting": "EHF", "value": "1.31 fold enrichment (6-mer frequency, TF over GST control)"}, {"measurement": "binding signal", "setting": "SPI1", "value": "1.22 fold enrichment (6-mer frequency, TF over GST control)"}, {"measurement": "binding signal", "setting": "SPIB", "value": "1.3 fold enrichment (6-mer frequency, TF over GST control)"}, {"measurement": "binding signal", "setting": "FEV", "value": "1.16 fold enrichment (6-mer frequency, TF over GST control)"}, {"measurement": "binding signal", "setting": "ETV5", "value": "1.06 fold enrichment (6-mer frequency, TF over GST control)"}, {"measurement": "binding signal", "setting": "HSF1", "value": "1.23 fold enrichment (6-mer frequency, TF over GST control)"}, {"measurement": "binding signal", "setting": "SPIC", "value": "1.09 fold enrichment (6-mer frequency, TF over GST control)"}, {"measurement": "binding signal", "setting": "ELF4", "value": "1.2 fold enrichment (6-mer frequency, TF over GST control)"}, {"measurement": "binding signal", "setting": "ELK4", "value": "1.23 fold enrichment (6-mer frequency, TF over GST control)"}, {"measurement": "binding signal", "setting": "ETV2", "value": "1.15 fold enrichment (6-mer frequency, TF over GST control)"}, {"measurement": "binding signal", "setting": "ELF3", "value": "1.17 fold enrichment (6-mer frequency, TF over GST control)"}, {"measurement": "binding signal", "setting": "CRX", "value": "1.38 fold enrichment (6-mer frequency, TF over GST control)"}, {"measurement": "binding signal", "setting": "ETV1", "value": "1.12 fold enrichment (6-mer frequency, TF over GST control)"}]}]}
